Experimental data published in PubChem BioAssay (EPA / NIEHS).
Inconclusive results are not listed. The source made the active and inactive calls. The calls were made as follows, unless noted: active = hit-call score of the fitted dose curve at least 0.9, where 1 is the maximum; inconclusive = response in the unintended direction; inactive = score below 0.9.

How the values were obtained:
[1] = read-out: Cytochrome P450 2B6 (Homo sapiens) (UniProt P20813); test: CLD_CYP2B6_48hr: CellzDirect (CLD) Gene Expression Assay for xenobiotic metabolism (CYP2B6) at 48 hours (AID 2283699);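 also: actives raise transcript level above DMSO so potency reflects induction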
Procedure, shortened: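 Primary human hepatocytes dosed daily for two days over multiple concentrations, 0.2% DMSO vehicle; CYP2B6 mRNA quantified at 48 h by qNPA chemiluminescence. Induction fitted as gain of signal versus DMSO; cytotoxicity annotated by morphology.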

[2] = read-out: Cytochrome P450 2C9 (Homo sapiens) (UniProt P11712); test: CLD_CYP2C9_48hr: CellzDirect (CLD) Gene Expression Assay for xenobiotic metabolism (CYP2C9) at 48 hours (AID 2283701; active = hit-call score of the fitted dose curve at least 0.9, where 1 is the maximum; inactive = score below 0.9)
Procedure, shortened: (§1)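 Primary human hepatocytes (two donor preparations) dosed daily for two days with test chemicals, 0.2% DMSO vehicle; harvested at 48 h. mRNA induction quantified by qNPA chemiluminescence, fitted for gain of signal against DMSO baseline; cytotoxicity annotated from phase-contrast morphology.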

[3] = read-out: xenobiotic metabolism (CYP1A2), CYP1A2 (gene 1544); test: CLD_CYP1A2_48hr: CellzDirect (CLD) Gene Expression Assay for xenobiotic metabolism (CYP1A2) at 48 hours (AID 2283703)
Procedure, shortened: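 Primary human hepatocytes from two donor preparations were dosed daily for two days at multiple concentrations in 0.2% DMSO vehicle. CYP1A2 mRNA was measured at 48 hours by chemiluminescent quantitative nuclease protection assay, with gain of signal fitted versus DMSO and cytotoxicity annotated from morphology.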

[4] = read-out: Glyceraldehyde-3-phosphate dehydrogenase (Homo sapiens) (UniProt P04406); test: CLD_GAPDH_48hr: CellzDirect (CLD) Gene Expression Assay for Baseline Control (Glyceraldehyde 3-phosphate dehydrogenase) at 48 hours (AID 2283706);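 also: active means higher GAPDH mRNA than DMSO vehicle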
Procedure, shortened: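 Primary human hepatocytes dosed daily for two days with fresh chemical at multiple concentrations, 0.2% DMSO vehicle; GAPDH mRNA measured at 48 h by quantitative nuclease protection assay with chemiluminescence, fitted upward relative to DMSO as background control.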

[5] = read-out: glucuronosyltransferase (UGT1A1), UGT1A1 (gene 54658); test: CLD_UGT1A1_48hr: CellzDirect (CLD) Gene Expression Assay for glucuronosyltransferase (UGT1A1) at 48 hours (AID 2283709);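 also: actives increase expression relative to DMSO so potency refers to induction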
Procedure, shortened: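 Human primary hepatocytes dosed daily for two days (0.2% DMSO vehicle), harvested at 48 h. UGT1A1 mRNA induction measured by quantitative nuclease protection assay with chemiluminescence; gain of signal versus DMSO; cytotoxicity flagged from morphology.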

[6] = read-out: sulfotransferase (SULT2A), SULT2A1 (gene 6822); test: CLD_SULT2A_48hr: CellzDirect (CLD) Gene Expression Assay for sulfotransferase (SULT2A) at 48 hours (AID 2283710);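 also: hits raise SULT2A1 transcript above the 0.2% DMSO vehicle baseline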
Procedure, shortened: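 Primary human hepatocytes (two donor preparations) dosed daily for two days with chemicals at multiple concentrations, vehicle 0.2% DMSO; SULT2A1 mRNA induction at 48 h by quantitative nuclease protection assay, chemiluminescent read-out, fitted for gain of signal versus DMSO.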

[7] = read-out: HMG-CoA synthase (HMGCS2), HMGCS2 (gene 3158); test: CLD_HMGCS2_48hr: CellzDirect (CLD) Gene Expression Assay for HMG-CoA synthase (HMGCS2) at 48 hours (AID 2283711)
Procedure, shortened: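 Primary human hepatocytes from two donors dosed daily for two days, 0.2% DMSO vehicle. HMGCS2 mRNA measured 48 h after dosing by quantitative nuclease protection assay with chemiluminescent read-out; induction fitted relative to DMSO, cytotoxicity flagged by microscopy.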

[8] = Tanguay_ZF_120hpf_ActivityScore_legacy: (Legacy) Oregon State University Tanguay Lab 120 Hour Post-fertilization zebrafish Assay Score for Activity (AID 2283742);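 as to AC50: dechorionated Tropical 5D wild-type zebrafish embryos held singly per well; static exposure from 6 hpf until 120 hpf at 28 °C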
Procedure, shortened: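 Embryos are staged, enzymatically dechorionated at 4 hpf, placed individually at 6 hpf, then held in test chemical (0.64% DMSO) at 28C until 120 hpf. Mortality and malformations are scored by brightfield, with non-mortality endpoints skipped for dead embryos.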

[9] = read-out: Broad substrate specificity ATP-binding cassette transporter ABCG2 (Homo sapiens) (UniProt Q9UNQ0); test: CLD_ABCG2_48hr: CellzDirect (CLD) Gene Expression Assay for ABC Transporter (ABCG2) at 48 hours (AID 2283704)
Procedure, shortened: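 Primary human hepatocytes from two donors, dosed daily for 2 days, 0.2% DMSO vehicle, several concentrations. ABCG2 mRNA at 48 h by qNPA chemiluminescence, gain fitted versus DMSO; cytotoxicity flagged by morphology.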

[10] = read-out: xenobiotic metabolism (CYP1A1), CYP1A1 (gene 1543); test: CLD_CYP1A1_48hr: CellzDirect (CLD) Gene Expression Assay for xenobiotic metabolism (CYP1A1) at 48 hours (AID 2283705)
Procedure, shortened: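 Primary human hepatocytes from two donors dosed daily for two days at multiple concentrations, 0.2% DMSO vehicle; CYP1A1 mRNA induction at 48 h by qNPA chemiluminescence. Cytotoxicity noted by phase-contrast morphology.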

[11] = read-out: alkyl and aryl transferase (GSTA2), GSTA2 (gene 2939); test: CLD_GSTA2_48hr: CellzDirect (CLD) Gene Expression Assay for alkyl and aryl transferase (GSTA2) at 48 hours (AID 2283708);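 also: active means mRNA induction above DMSO vehicle baseline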
Procedure, shortened: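 Primary human hepatocytes dosed daily for two days (0.2% DMSO vehicle), harvested at 48 h. GSTA2 mRNA induction measured by quantitative nuclease protection assay with chemiluminescent imaging, fitted for gain of signal relative to DMSO.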

[12] = STM_H9_CystineISnorm_perc: Stemina devTOX quickPredict H9 human embryonic stem cell (hESC)-based Assay for Cystine (CYSS) Metabolite Biomarker, Normalized (AID 2283713; active = hit-call score of the fitted dose curve at least 0.9, where 1 is the maximum; inactive = score below 0.9)
Procedure, shortened: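 H9 hESC, pluripotent; compound 72h, re-dosed q24h with medium change. Last-24h medium → 40% acetonitrile deproteinization → UPLC-HRMS. CYSS area / C13-CYSS standard, then % of 0.1% DMSO median.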

[13] = STM_H9_OrnCyssISnorm_ratio: Stemina devTOX quickPredict H9 human embryonic stem cell (hESC)-based Assay for Ornithine (ORN):Cystine (CYSS) Ratio (AID 2283714)
Procedure, shortened: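 Steps: H9 hESCs in pluripotent state dosed 72h, medium plus compound renewed every 24h; conditioned medium from the final 24h deproteinized in 40% acetonitrile; ORN and CYSS quantified by UPLC-HRMS with C13 spike-ins; ratio relative to vehicle.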

[14] = CEETOX_H295R_MTT_cell_viability: Viability Assessment in the CeeTox HT-H295R MTT Assay (AID 2283718; active = hit-call score of the fitted dose curve at least 0.9, where 1 is the maximum; inactive = score below 0.9;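 as to AC50: curve fitted both ways so AC50 may mark viability loss or gain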)
Procedure, shortened: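 MTT reduction (0.5 mg/ml, 4 h at 37 C; absorbance at 570 and 650 nm) gave viability as background-corrected percent change versus controls. H295R cells had 48 h forskolin (10 uM) prestimulation, then 48 h chemical exposure at 0.1% DMSO.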

[15] = read-out: organic anion transporter (SLCO1B1), SLCO1B1 (gene 10599); test: CLD_SLCO1B1_48hr: CellzDirect (CLD) Gene Expression Assay for organic anion transporter (SLCO1B1) at 48 hours (AID 2283707)
Procedure, shortened: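 Primary human hepatocytes from two donor preparations dosed daily for two days with multiple concentrations, 0.2% DMSO vehicle. SLCO1B1 mRNA at 48 h by quantitative nuclease protection assay, chemiluminescence; gain-of-signal fitted versus DMSO.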

[16] = test system: Thyroperoxidase (TPO), gene 445522; test: CCTE_Simmons_GUA_TPO: CCTE's Guaiacol Assay for Thyroperoxidase (TPO) Inhibition, Simmons Lab (AID 2283750)
Procedure, shortened: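 Porcine thyroid microsomes (25 ug) in 200mM potassium phosphate, preincubated 30 s at 37C with compound (8 concentrations, 5 nM–87.5 uM) and 35mM guaiacol; 1mM H2O2 starts reaction. Absorbance change at 450nm over first 80 s; loss of signal versus DMSO, three replicates.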

[17] = read-out: xenobiotic metabolism (CYP2C9), CYP2C9 (gene 1559); test: CLD_CYP2C9_48hr: CellzDirect (CLD) Gene Expression Assay for xenobiotic metabolism (CYP1A2) at 48 hours (AID 2283701)
Procedure, shortened: as §1

[18] = ArunA_CellTiter_hNC: Viability Assessment in the ArunA Biomedical's Oris Neural Crest (hNC) Cell Migration Assay (AID 2283752)
Procedure, shortened: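 Cell titer was measured with the CellTiter Aqueous One reagent after 72 h of chemical dosing. Cells were H9-derived embryonic neural crest stem cells seeded on Matrigel, 60,000 per well, and given 16 h at 37C beforehand.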

[19] = ArunA_CellTiter_hNP: Viability Assessment in the ArunA Biomedical's Oris Neural Crest (hNC) Cell Migration Assay (AID 2283753)
Procedure, shortened: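 H9-derived hNP1 neuroprogenitors, 60,000/well on Matrigel, cultured 16 h, then 72 h chemical exposure in test medium. Cell titer via CellTiter Aqueous One; positive-direction fit vs DMSO.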

[20] = ArunA_Migration_hNP: ArunA Biomedical's Oris Neuroprogenitor (hNP) Cell Migration Assay (AID 2283754)
Procedure, shortened: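 Human H9-derived hNP1 neuroprogenitors on Matrigel with LIF/bFGF, plated around seeding stoppers for 16 h at 37C; stoppers removed at start of 72 h chemical exposure. Calcein-AM staining, fluorescence 494/517 nm in detection zone; loss-of-signal vs DMSO; cytochalasin D control.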

Measured: AC50

Chain of Broad substrate specificity ATP-binding cassette transporter ABCG2 (Homo sapiens) (Q9UNQ0 whole entry, looked up): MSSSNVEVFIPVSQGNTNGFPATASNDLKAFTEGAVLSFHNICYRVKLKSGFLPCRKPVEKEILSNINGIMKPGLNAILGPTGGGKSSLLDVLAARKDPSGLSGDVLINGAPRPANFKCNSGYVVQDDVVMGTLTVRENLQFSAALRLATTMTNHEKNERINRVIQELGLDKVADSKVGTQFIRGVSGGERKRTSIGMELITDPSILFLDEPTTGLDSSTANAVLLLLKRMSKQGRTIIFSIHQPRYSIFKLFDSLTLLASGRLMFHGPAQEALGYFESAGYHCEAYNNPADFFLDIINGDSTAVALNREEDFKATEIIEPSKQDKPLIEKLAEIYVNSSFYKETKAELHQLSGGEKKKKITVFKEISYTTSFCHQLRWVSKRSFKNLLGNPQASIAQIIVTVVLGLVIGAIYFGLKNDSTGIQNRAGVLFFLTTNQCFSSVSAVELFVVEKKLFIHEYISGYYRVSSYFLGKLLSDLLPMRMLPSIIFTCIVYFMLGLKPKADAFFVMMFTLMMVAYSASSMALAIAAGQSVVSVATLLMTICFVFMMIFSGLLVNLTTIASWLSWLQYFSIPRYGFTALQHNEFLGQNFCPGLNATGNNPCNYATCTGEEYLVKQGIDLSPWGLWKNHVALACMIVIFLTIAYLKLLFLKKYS
Chain of Glyceraldehyde-3-phosphate dehydrogenase (Homo sapiens) (P04406 whole entry, looked up): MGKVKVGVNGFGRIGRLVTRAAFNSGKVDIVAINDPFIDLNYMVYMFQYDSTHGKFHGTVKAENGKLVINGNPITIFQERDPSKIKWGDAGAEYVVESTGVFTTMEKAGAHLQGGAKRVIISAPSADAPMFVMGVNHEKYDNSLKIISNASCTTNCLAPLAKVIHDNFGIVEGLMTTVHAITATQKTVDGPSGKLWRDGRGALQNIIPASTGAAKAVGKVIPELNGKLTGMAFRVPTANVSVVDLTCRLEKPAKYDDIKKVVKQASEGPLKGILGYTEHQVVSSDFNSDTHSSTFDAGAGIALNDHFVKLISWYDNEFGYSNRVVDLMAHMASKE

CCOP(=O)(OCC)Oc1nc(Cl)c(Cl)cc1Cl
active: [1] 3.97 µM | [3] 4.58 µM | [8] 1.15 µM
inactive: [2] | [4] | [5] | [6] | [7]

CCCN(CC)CC1COC2(CCC(C(C)(C)C)CC2)O1 (stereo not drawn)
active: [3] 0.199 µM | [10] 3.97 µM | [6] 0.0474 µM | [12] 1.03 µM | [13] 1.3 µM
inactive: [2] | [9] | [4] | [11] | [5] | [7] | [14] | [8]

CCCCC(C#N)(Cn1cncn1)c1ccc(Cl)cc1 (stereo not drawn)
active: [3] 11.7 µM | [13] 77.9 µM
inactive: [2] | [9] | [5] | [12] | [14]

C=C(C)CN(CC)c1c([N+](=O)[O-])cc(C(F)(F)F)cc1[N+](=O)[O-]
inactive: [1] | [3] | [9] | [4] | [15] | [11] | [5] | [6]

COC(=O)NC(=S)Nc1ccccc1NC(=S)NC(=O)OC
active: [3] 15.7 µM | [16] 49.6 µM
inactive: [2] | [9] | [15] | [5] | [6] | [7] | [14]

CC(C)N1C(=O)N(c2ccccc2)CSC1=NC(C)(C)C
active: [6] 33.1 µM
inactive: [2] | [3] | [9] | [5] | [8]

O=C(O)c1c(Cl)ccc2cc(Cl)cnc12
inactive: [1] | [3] | [4] | [15] | [6] | [7] | [8]
active: [17] 69 nM

CS(=O)(=O)c1ccc(C(=O)C2C(=O)CCCC2=O)c([N+](=O)[O-])c1
inactive: [2] | [3] | [9] | [4] | [5] | [6] | [7] | [12] | [13] | [8]

CC1(C)CCC(=Cc2ccc(Cl)cc2)C1(O)Cn1cncn1 (stereo not drawn)
inactive: [2] | [9] | [5] | [6] | [14] | [8]
active: [1] 4.01 µM | [3] 1.66 µM | [12] 28.9 µM | [13] 35 µM

O=c1n(Cl)c(=O)n(Cl)c(=O)n1Cl
inactive: [1] | [2] | [3] | [9] | [10] | [15] | [11] | [5] | [6]

COCC(C)N(C(=O)CCl)c1c(C)csc1C (stereo not drawn)
active: [1] 5.14 µM | [8] 29.2 µM
inactive: [9] | [4] | [15] | [5]

COCC(=O)N(c1c(C)cccc1C)C(C)C(=O)OC (stereo not drawn)
inactive: [2] | [3] | [5] | [7] | [14]
active: [1] 3.08 µM | [6] 20 µM

COC(=O)c1c(C(F)F)nc(C(F)(F)F)c(C2=NCCS2)c1CC(C)C
inactive: [2] | [9] | [5]
active: [3] 1.66 µM | [6] 1.7 µM | [14] 38.8 µM

CC1(C)C(C(=O)OC(C#N)c2cccc(Oc3ccccc3)c2)C1(C)C (stereo not drawn)
active: [5] 5.67 µM
inactive: [2] | [3] | [9] | [6] | [7] | [8]

CNC(=O)Oc1cccc2ccccc12
inactive: [11] | [5] | [14]
active: [1] 4.42 µM | [3] 3.23 µM | [12] 2.87 µM | [13] 2.71 µM

O=C1C2CC=CCC2C(=O)N1SC(Cl)(Cl)Cl (stereo not drawn)
inactive: [1] | [9] | [15] | [6] | [12] | [14]

COc1cc(OC)nc(NC(=O)NS(=O)(=O)c2ncccc2OCC(F)(F)F)n1
inactive: [1] | [2] | [3] | [9] | [15] | [5] | [6] | [7] | [12] | [8]

CCNP(=S)(OC)O/C(C)=C/C(=O)OC(C)C (stereo not drawn)
active: [1] 0.598 µM | [3] 1.99 µM | [10] 3.99 µM | [5] 1.04 µM | [12] 75.5 µM | [13] 72.6 µM
inactive: [2] | [6] | [14]

COP(=S)(OC)Oc1ccc([N+](=O)[O-])c(C)c1
inactive: [11]

CC(C)C1(C)N=C(c2ncccc2C(=O)O)NC1=O (stereo not drawn)
inactive: [18] | [19] | [20]

COc1ccc(-c2ccccc2)cc1NNC(=O)OC(C)C
inactive: [18] | [19] | [20]
